From PubChem BioAssay
This is one part of the list. Active and inactive are the calls of the source.

Legend:
[1] = target: Inward rectifier potassium channel 2 (Mus musculus) (UniProt P35561); experiment: inhibition of Kir2.1 inward rectifier potassium flux – cell-based, FluxOR thallium flux, duplicate, confirmation (AID 2032;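 active means Primary-screen hit whose thallium flux fell at least 3 control SD below untreated wells in both duplicates, with normal baseline fluorescence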); conditions: Kir2.1-expressing cells, FluxOR thallium flux fluorescence, at 10 µM; stronger effect = lower value
[2] = parental HEK293 cell activity, no Kir2.1 – FluxOR thallium flux, duplicate, single concentration, counter-screen for Kir2.1 inhibitor project, confirmation (AID 2105); conditions: parental HEK293 cells, FluxOR thallium flux fluorescence, at 10 µM; 0% = unstimulated blank wells;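 on FluxOR signal as % of negative control (100 = no effect): percent is based on the flux ratio of peak minus minimum fluorescence over baseline F0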
[3] = nonspecific flux increase, KCNQ1-free cells – parental CHO cells, counter-screen for KCNQ1 potentiator project (AID 493006;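 active means duplicate-averaged activation above buffer control mean plus 5 SD of those controls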;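 on activation: fluorescence ratio of max minus min over baseline after K+ and Tl+ depolarization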); conditions: parental CHO-K1 cells, FluxOR thallium flux, at 10 µM; stronger effect = higher value
[4] = target: Potassium voltage-gated channel subfamily KQT member 1 (Homo sapiens) (UniProt P51787); experiment: enhancement of KCNQ1 channel thallium flux – FluxOR thallium flux, CHO cells, duplicates, confirmation (AID 493007;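 active means potentiation averaged over duplicate wells exceeding buffer-only control mean by more than 3 SD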;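 further: 0% = buffer-only wells and 100% = R-L3 activator control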); conditions: KCNQ1 cell line, FluxOR thallium flux fluorescence, at 10 µM; stronger effect = higher value, % of reference activator effect, buffer zero
[5] = target: Potassium voltage-gated channel subfamily KQT member 2 (Rattus norvegicus) (UniProt O88943); experiment: KCNQ2 thallium flux enhancement – KCNQ2-CHO-K1 cells, selectivity assay for KCNQ1 potentiator project (AID 493009;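 active means mean duplicate potentiation above the buffer control mean plus 5 SD of buffer wells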;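 further: assay conditions were tuned for KCNQ1 rather than KCNQ2 modulators; signal is max minus min fluorescence divided by baseline after thallium stimulus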); conditions: FluxOR thallium flux fluorescence, at 10 µM; stronger effect = higher value, scaled: buffer 0, activator control 100
[6] = target: Potassium voltage-gated channel subfamily KQT member 1 (Homo sapiens) (UniProt P51787); experiment: KCNQ1 activators by electrophysiology – IonWorks patch clamp, KCNQ1-CHO cells, orthogonal assay for KCNQ1 potentiator project, confirmation (AID 493184;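 active means current rise at least 3 SD above the untreated control mean in each of two repeat wells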); conditions: automated patch clamp current, at 10 µM; stronger effect = higher value
[7] = target: Potassium voltage-gated channel subfamily E member 1 (Homo sapiens) + Potassium voltage-gated channel subfamily KQT member 1 (Homo sapiens) (UniProt P15382+P51787); experiment: KCNQ1-E1 channel activation – thallium flux, CHO-K1 KCNQ1/E1 cells, selectivity assay for KCNQ1 potentiator project, confirmation (AID 493186;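 active means mean duplicate activation above the buffer control mean plus 5 SD of those controls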); conditions: FluxOR thallium flux, at 10 µM
[8] = parental CHO-K1 cell activation, no KCNQ2 – FluxOR thallium flux, duplicate, counter-screen for KCNQ2 potentiator project, confirmation (AID 2282;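 active means signal rise of at least 3 SD above the untreated control mean, in both duplicate wells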;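 further: counter screen of KCNQ2 potentiator hits so any rise reflects channel-independent effects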); conditions: parental CHO-K1 cells, FluxOR thallium flux fluorescence; at 10 µM; stronger effect = higher value; zero = vehicle mean+3SD, 100% = vehicle-minus-blank window
[9] = target: Potassium voltage-gated channel subfamily KQT member 1 (Homo sapiens) (UniProt P51787); experiment: KCNQ1 activation in stable CHO cells – cell-based, FluxOR thallium flux, selectivity assay for KCNQ2 potentiator project, confirmation (AID 2283;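 active means fluorescence ratio rise of at least 3 SD of vehicle wells above their mean, in both replicate wells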;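 further: 0% = vehicle mean plus 3 SD and 100% = vehicle minus unstimulated blank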); conditions: FluxOR thallium flux fluorescence, at 10 µM, stronger effect = higher value, beyond 3SD, as % of vehicle-control signal
[10] = target: Potassium voltage-gated channel subfamily KQT member 2 (Rattus norvegicus) (UniProt O88943); experiment: KCNQ2 potassium channel activity enhancers – cell-based, CHO, FluxOR thallium flux, duplicate, confirmation (AID 2287;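 active means fluorescence ratio rising 3 SD or more over the vehicle control mean in both replicates, plus primary screen hit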;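 further: peak minus minimum thallium fluorescence divided by baseline after K/Tl stimulus; 0% = vehicle mean plus 3 SD and 100% = vehicle minus unstimulated blank difference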); conditions: CHO-KCNQ2 cells, FluxOR thallium flux fluorescence; at 10 µM; stronger effect = higher value
[11] = target: Inward rectifier potassium channel 2 (Mus musculus) (UniProt P35561); experiment: PubChem AID 2345; conditions: HEK293 Kir2.1, FluxOR thallium flux fluorescence; at 10 µM; stronger effect = higher value;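 further: 0% = vehicle mean plus 3 SD and 100% = vehicle minus no-stimulus blank window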
[12] = target: Potassium voltage-gated channel subfamily KQT member 2 (Rattus norvegicus) (UniProt O88943); experiment: W236L mutant KCNQ2 current enhancers – cell-based, rat KCNQ2 W236L, CHO, automated patch clamp, mechanism study for KCNQ2 potentiator project (AID 2558;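 active means current increase at least 3 SD of the untreated controls above them in both duplicate recordings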); conditions: at 25 µM
[13] = target: Short transient receptor potential channel 4 (Mus musculus) (UniProt Q9QUQ5); experiment: DAMGO-gated TRPC4 membrane potential modulation – cell-based, second specificity screen, HEK293 TRPC4/mu-opioid, selectivity assay for TRPC6 inhibitor project, confirmation (AID 2776;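 active means compounds whose fluorescence signal differed from control wells by over 3 SD, either direction, in both duplicate plates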); conditions: HEK293 TRPC4/MOR, membrane potential dye fluorescence, at 10 µM, channel activated by saturating DAMGO dose; stronger effect = higher value
[14] = system: transient receptor potential cation channel C4 (TRPC4), mouse; experiment: membrane potential change in TRPC4 cells – cell-based, HEK293 TRPC4/mu-opioid, membrane potential dye, selectivity assay for TRPC6 inhibitor project, confirmation (AID 2777;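 active means rise or fall in signal beyond 3 SD of buffer-only wells in both replicate plates, either sign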;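 further: integrated kinetic ratio of fluorescence range over baseline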); conditions: membrane potential fluorescence, at 10 µM
[15] = parental HEK293 depolarization signal interference – cell-based, second counter screen, counter-screen for TRPC6 inhibitor project, confirmation (AID 2779;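 active means membrane potential signal moving either way by over 3 SD of the maximum-effect control, in both duplicate plates, meaning non-specific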); conditions: parental HEK293 membrane potential dye fluorescence; at 10 µM; maximal acetylcholine challenge after compound addition
[16] = nonspecific voltage dye signal in HEK293 – cell-based, parental HEK293, counter-screen for TRPC6 inhibitor project, confirmation (AID 2780;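 active means membrane potential signal shifting up or down by more than 3 SD of buffer-only wells, on both duplicate plates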;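 further: plate controls were buffer EC0 wells for no effect and acetylcholine ECmax wells for full effect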); conditions: parental HEK293 membrane potential dye fluorescence; at 10 µM
[17] = target: Short transient receptor potential channel 6 (Mus musculus) (UniProt Q61143); experiment: blockers of TRPC6 cation channel activity – HEK293 cells, membrane potential dye, duplicate, confirmation (AID 488960;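 active means fluorescence ratio falls more than 5 SD below the full-stimulation control mean, in both duplicate runs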); conditions: ACh-evoked depolarization, at 10 µM; stronger effect = higher value
[18] = target: Short transient receptor potential channel 6 (Mus musculus) (UniProt Q61143); experiment: mouse TRPC6 channel activators, confirmation, HEK293 cells, membrane potential dye, duplicate (AID 488961;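 active means ratio signal rise beyond 5 SD above unstimulated control wells' mean, seen in both duplicate runs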); conditions: HEK293-TRPC6 membrane potential dye fluorescence, FDSS, at 10 µM; stronger effect = higher value

Chain of Potassium voltage-gated channel subfamily KQT member 1 (Homo sapiens) (P51787 whole entry, looked up): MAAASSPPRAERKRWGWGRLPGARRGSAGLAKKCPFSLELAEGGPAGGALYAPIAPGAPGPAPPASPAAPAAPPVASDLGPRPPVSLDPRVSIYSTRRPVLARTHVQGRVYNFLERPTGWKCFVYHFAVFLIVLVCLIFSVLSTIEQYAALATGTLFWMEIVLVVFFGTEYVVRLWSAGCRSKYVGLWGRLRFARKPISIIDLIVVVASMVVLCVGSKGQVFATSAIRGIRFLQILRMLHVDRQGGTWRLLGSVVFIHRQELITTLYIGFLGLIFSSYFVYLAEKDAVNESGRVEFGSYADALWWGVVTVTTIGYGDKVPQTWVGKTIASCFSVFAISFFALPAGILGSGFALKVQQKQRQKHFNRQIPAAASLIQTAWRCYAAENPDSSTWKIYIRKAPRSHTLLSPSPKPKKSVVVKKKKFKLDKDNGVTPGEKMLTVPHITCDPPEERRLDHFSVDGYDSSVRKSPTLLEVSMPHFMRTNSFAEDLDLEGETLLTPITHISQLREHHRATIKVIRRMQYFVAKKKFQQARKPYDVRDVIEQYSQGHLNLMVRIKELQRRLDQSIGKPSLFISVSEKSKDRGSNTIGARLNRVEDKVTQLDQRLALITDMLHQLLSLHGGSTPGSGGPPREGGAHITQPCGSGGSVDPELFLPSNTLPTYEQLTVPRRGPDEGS
Chain of Inward rectifier potassium channel 2 (Mus musculus) (P35561 whole entry, looked up): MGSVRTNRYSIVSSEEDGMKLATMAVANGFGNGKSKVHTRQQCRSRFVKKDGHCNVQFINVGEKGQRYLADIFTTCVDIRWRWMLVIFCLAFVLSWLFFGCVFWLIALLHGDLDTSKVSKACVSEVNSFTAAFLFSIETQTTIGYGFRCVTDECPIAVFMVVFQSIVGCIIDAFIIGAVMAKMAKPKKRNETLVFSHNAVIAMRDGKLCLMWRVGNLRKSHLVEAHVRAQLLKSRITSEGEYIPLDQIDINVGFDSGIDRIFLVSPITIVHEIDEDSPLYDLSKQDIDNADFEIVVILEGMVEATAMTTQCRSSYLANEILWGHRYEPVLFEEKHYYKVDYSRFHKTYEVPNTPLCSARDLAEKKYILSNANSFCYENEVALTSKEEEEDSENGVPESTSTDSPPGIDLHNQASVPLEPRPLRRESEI
Chain of Short transient receptor potential channel 6 (Mus musculus) (Q61143 whole entry, looked up): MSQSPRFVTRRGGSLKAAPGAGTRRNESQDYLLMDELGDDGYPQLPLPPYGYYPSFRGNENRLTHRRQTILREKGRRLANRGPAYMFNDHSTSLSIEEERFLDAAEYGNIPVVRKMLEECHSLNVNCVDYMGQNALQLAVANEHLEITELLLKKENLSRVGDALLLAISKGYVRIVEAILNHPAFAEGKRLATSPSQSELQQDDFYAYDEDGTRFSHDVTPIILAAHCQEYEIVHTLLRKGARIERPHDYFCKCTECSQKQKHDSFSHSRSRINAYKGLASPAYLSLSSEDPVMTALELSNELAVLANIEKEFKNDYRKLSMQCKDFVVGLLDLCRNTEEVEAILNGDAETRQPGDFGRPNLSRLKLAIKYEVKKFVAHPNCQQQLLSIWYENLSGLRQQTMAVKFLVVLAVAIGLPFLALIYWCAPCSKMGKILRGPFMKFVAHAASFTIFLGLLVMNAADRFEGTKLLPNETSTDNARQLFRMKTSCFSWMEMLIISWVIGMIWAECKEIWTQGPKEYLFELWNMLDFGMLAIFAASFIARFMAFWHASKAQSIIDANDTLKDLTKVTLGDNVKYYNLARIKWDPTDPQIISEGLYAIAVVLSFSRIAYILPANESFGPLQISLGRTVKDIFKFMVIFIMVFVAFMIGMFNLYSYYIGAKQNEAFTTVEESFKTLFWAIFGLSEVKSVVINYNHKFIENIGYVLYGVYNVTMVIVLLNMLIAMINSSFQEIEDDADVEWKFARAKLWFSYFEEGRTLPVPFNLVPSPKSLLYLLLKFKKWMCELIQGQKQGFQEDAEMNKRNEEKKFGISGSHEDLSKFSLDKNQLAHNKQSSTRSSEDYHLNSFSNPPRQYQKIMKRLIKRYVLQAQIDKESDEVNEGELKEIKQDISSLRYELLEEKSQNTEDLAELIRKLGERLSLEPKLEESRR
Chain of Short transient receptor potential channel 4 (Mus musculus) (Q9QUQ5 whole entry, looked up): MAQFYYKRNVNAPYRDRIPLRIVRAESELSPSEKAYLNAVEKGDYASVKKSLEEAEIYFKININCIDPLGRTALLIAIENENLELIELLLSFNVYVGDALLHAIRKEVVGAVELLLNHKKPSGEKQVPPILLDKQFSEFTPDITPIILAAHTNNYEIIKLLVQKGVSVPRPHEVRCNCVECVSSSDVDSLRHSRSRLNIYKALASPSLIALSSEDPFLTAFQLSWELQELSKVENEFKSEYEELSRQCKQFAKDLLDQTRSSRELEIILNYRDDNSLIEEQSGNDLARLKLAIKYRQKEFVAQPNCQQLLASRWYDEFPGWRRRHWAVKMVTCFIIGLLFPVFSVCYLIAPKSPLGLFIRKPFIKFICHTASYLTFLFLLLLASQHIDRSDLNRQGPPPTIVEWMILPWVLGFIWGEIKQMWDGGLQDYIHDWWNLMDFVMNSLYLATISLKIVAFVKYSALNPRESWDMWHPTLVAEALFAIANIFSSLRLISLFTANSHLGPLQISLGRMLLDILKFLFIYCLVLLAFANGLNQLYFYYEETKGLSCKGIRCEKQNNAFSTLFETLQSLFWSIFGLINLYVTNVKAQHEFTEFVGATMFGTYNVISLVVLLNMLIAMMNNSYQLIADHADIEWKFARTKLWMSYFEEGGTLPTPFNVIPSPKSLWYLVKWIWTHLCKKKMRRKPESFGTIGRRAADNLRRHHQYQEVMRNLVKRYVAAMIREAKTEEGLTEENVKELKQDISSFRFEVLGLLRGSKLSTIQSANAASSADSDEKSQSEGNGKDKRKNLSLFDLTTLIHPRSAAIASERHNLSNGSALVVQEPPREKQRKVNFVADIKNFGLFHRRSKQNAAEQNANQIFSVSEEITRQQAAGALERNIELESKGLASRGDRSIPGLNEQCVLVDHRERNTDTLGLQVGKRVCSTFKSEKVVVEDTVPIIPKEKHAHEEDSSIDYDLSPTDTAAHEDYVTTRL
Chain of Potassium voltage-gated channel subfamily E member 1 (Homo sapiens) + Potassium voltage-gated channel subfamily KQT member 1 (Homo sapiens) (P51787 whole entry, looked up): as the sequence (P51787 whole entry, looked up) above

Cc1[nH][nH]c(=O)c1C(c1ccc(-c2ccc(Cl)cc2)o1)c1c(C)[nH][nH]c1=O
inactive: outcome [1] | outcome [2] | outcome [3] | outcome [5] | outcome [6] | outcome [7]
active: potentiation [4] 27.5%

COc1ccc(NC(=O)/C(Cl)=C(/Cl)S(=O)Cc2ccc(C)cc2)cn1 (stereo not drawn)
active: potentiation, less the hit threshold [10] 0.8%
inactive: outcome [1] | outcome [2] | activity increase over 3SD of controls [8] -1.5% | activation over 3SD threshold [9] -20.5% | activity over 3SD threshold [11] -44.7% | outcome [12]

Cc1cc2oc3ccc(NCCC4CCCN4C)cc3c(=O)c2cc1C (stereo not drawn)
inactive: outcome [1] | outcome [15] | outcome [17] | outcome [18]
active: FluxOR signal as % of negative control (100 = no effect) [2] 67.5% | inhibition [13] 63% | activity change, negative = inhibition [14] 8.34% | membrane potential signal change [16] 5.47%

CS(=O)(=O)c1sc(C(=O)NC(=S)Nc2ccc(OC(F)(F)F)cc2)c2c1C=CCC2
active: activation over 3SD threshold [9] 45.7% | potentiation [4] 92% | potentiation [5] 168%
inactive: outcome [1] | outcome [2] | activity increase over 3SD of controls [8] -1.6% | potentiation, less the hit threshold [10] -3.3% | activity over 3SD threshold [11] -36.7% | outcome [12] | outcome [3] | outcome [6]

CCCc1nc2sc3c(c2c(=O)n1NC(=O)CCCl)CCCC3
active: activation over 3SD threshold [9] 28.9% | potentiation, less the hit threshold [10] 69.9%
inactive: outcome [1] | outcome [2] | activity increase over 3SD of controls [8] -7% | activity over 3SD threshold [11] -17.7% | outcome [12]

COc1cccc(NC(=O)C2C(c3ccccc3)C2(Cl)Cl)c1 (stereo not drawn)
inactive: outcome [1] | outcome [2] | activity increase over 3SD of controls [8] -15.2% | activity over 3SD threshold [11] -29.8% | outcome [12]
active: activation over 3SD threshold [9] 4.2% | potentiation, less the hit threshold [10] 7%

Oc1c(Cl)cc(Cl)cc1/C=N/c1ncn[nH]1
inactive: outcome [1] | outcome [2] | activity increase over 3SD of controls [8] -13.3% | activation over 3SD threshold [9] -9.2% | activity over 3SD threshold [11] -28.1% | outcome [12] | outcome [6]
active: potentiation, less the hit threshold [10] 37.8% | activation [3] 232% | potentiation [4] 41.5% | potentiation [5] 156%
